Activity calls are given as the source filed them. Unless noted, how the calls were made is not given here.
Legend:
[1] = system: Wnt5a (protein binding on small-molecule microarray); assay: small molecules binding Wnt5a protein – biophysical, small-molecule microarray, 635/667 nm fluorescence, primary screen (AID 1142); conditions: 635 nm fluorescence, higher = more signal;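 further: fluorescence read at 667 nm with signal to noise per printed feature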
[2] = ATP-based viability of Huh7 replicon cells – cell-based, CellTiter-Glo luminescence, basal, 48 h, cytotoxicity control for HCV replication inhibitor project, primary screen (AID 1143); conditions: higher = more signal, called active from +8 up or from −8 down;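 further: Huh7 hepatoma cells carrying a hepatitis C replication reporter with no stimulus; test concentration not given here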
[3] = Pseudomonas biofilm growth suppression – PAO1 strain, BacTiter-Glo luminescence, LB-PBS, primary screen (AID 1144); conditions: P. aeruginosa PAO1 biofilm, 12 h, higher = more signal
[4] = basal CRE-LacZ reporter activity in PC12 – cell-based, unstimulated, primary screen (AID 1145); conditions: no forskolin, luminescence, 4.5 h, higher = more signal, called active from +8 up or from −8 down
[5] = forskolin-driven CRE-LacZ activity in PC12 – cell-based, CRE-LacZ reporter, forskolin-stimulated, primary screen (AID 1146); conditions: luminescence, 4.5 h, higher = more signal, called active from +8 up or from −8 down;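 further: PC12 cells with 6xCRE LacZ reporter stimulated by forskolin 10 µM; beta-galactosidase reporter signal reflecting CREB driven transcription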
[6] = molecular target: Streptavidin (Streptomyces avidinii) (UniProt P22629); assay: compounds binding control protein streptavidin – biophysical, small-molecule microarray, 635/667 nm fluorescence, artefact control for SMM compound annotation, primary screen (AID 1147); conditions: higher = more signal;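 further: signal reflects streptavidin binding to arrayed compounds as a control protein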
[7] = probe aInhba binding on compound microarray – biochemical, small-molecule microarray, 635/667 nm fluorescence, primary screen (AID 1148); conditions: higher = more signal;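 further: score merges 667nm spot fluorescence with signal-to-noise for antibody binding to printed compounds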
[8] = molecular target: Torsin-1A (Homo sapiens) (UniProt O14656); assay: TOR1A wild-type binding on microarray – cell lysate, small-molecule microarray, lysate, 635/667 nm, primary screen (AID 1149); conditions: COS7 hTOR1A-WT lysate, 635 nm fluorescence, higher = more signal
[9] = molecular target: Torsin-1A (Homo sapiens) (UniProt O14656); assay: torsin A mutant lysate binding on microarrays – cell lysate, small-molecule microarray, COS7 lysate, 635/667 nm fluorescence, primary screen (AID 1150); conditions: COS7 hTOR1A mutant lysate, 635 nm fluorescence, higher = more signal;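 further: score pools 667 nm emission and signal to noise measuring lysate protein binding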
[10] = system: Sonic hedgehog protein (Shh); assay: Sonic hedgehog microarray binding compounds – biochemical, small-molecule microarray, 635/667 nm fluorescence, primary screen (AID 1151); conditions: 635 nm fluorescence, higher = more signal;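 further: Shh protein binding to compounds spotted on small-molecule microarray slides; score combines spot fluorescence intensity with signal-to-noise across triplicate slides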
[11] = optical density shifts of acrAB sulA E. coli – strain DRC41, OD650, 48 h, E. coli filamentation inducer project, primary screen (AID 1152); conditions: higher = more signal, called active from +8 up or from −8 down;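 further: E. coli MC1000 strain DRC41 lacking acrAB efflux pump and sulA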
[12] = probe aLefty1 binding on compound microarray – biochemical, small-molecule microarray, 635/667 nm fluorescence, primary screen (AID 1153); conditions: higher = more signal;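 further: score merges spot fluorescence with signal-to-noise ratio from the scanned slide images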
[13] = plasmodial surface anion channel blockers, osmotic lysis – cell-based, P. falciparum Indochina, OD700, 1 h, primary screen (AID 1154); conditions: P. falciparum Indochina infected RBC osmotic lysis, higher = more signal, called active from +8 up or from −8 down
[14] = plasmodial surface anion channel blockers, osmotic lysis – cell-based, P. falciparum Indochina, OD700, 2 h, primary screen (AID 1155);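 further: lysis reports solute entry through the parasite surface anion channel PSAC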; conditions: P. falciparum Indochina infected erythrocytes, higher = more signal, called active from +8 up or from −8 down
[15] = changes in parasitized red cell lysis, either direction – P. falciparum Indochina, OD700, 3 h, PSAC antagonist project, primary screen (AID 1156); conditions: P. falciparum-infected erythrocytes, osmotic lysis, higher = more signal, called active from +8 up or from −8 down
[16] = plasmodial surface anion channel blockers, osmotic lysis – cell-based, P. falciparum Indochina, OD700, 18 h, primary screen (AID 1157); conditions: P. falciparum Indochina infected erythrocytes, osmotic lysis OD700, 18 h; higher = more signal, called active from +8 up or from −8 down
[17] = S6 kinase pathway phospho-S6 level changes – cell-based, A549, cytoblot, luminescence, serum-stimulated, primary screen (AID 1158); conditions: 5 h, higher = more signal;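 further: serum-stimulated A549 lung adenocarcinoma cells; signal is phosphorylated S6 detected by cytoblot immunostaining with HRP secondary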
[18] = molecular target: NADPH oxidase 2 (Homo sapiens) (UniProt P04839); assay: compounds shifting NOX2 Amplex Red fluorescence – cell-based, HEK293-NOX2, PMA-stimulated, NOX inhibitor project, primary screen (AID 1159); conditions: 45 min, higher = more signal, called active from +8 up or from −8 down; further: test concentration not given here
[19] = molecular target: NADPH oxidase 4 (Homo sapiens) (UniProt Q9NPH5); assay: compounds shifting NOX4 Amplex Red fluorescence – cell-based, HEK293-NOX4, tetracycline-induced, NOX inhibitor project, primary screen (AID 1160); conditions: HEK293-NOX4, Amplex Red H2O2 fluorescence, 45 min; higher = more signal, called active from +8 up or from −8 down
[20] = molecular target: NADPH oxidase 5 (Homo sapiens) (UniProt Q96PH1); assay: compounds shifting NOX5 Amplex Red fluorescence – cell-based, HEK293-NOX5, NOX inhibitor project, primary screen (AID 1161); conditions: HEK293-NOX5, ionomycin, 45 min, higher = more signal
NADPH oxidase 5 (Homo sapiens), sequence (Q96PH1 whole entry, looked up): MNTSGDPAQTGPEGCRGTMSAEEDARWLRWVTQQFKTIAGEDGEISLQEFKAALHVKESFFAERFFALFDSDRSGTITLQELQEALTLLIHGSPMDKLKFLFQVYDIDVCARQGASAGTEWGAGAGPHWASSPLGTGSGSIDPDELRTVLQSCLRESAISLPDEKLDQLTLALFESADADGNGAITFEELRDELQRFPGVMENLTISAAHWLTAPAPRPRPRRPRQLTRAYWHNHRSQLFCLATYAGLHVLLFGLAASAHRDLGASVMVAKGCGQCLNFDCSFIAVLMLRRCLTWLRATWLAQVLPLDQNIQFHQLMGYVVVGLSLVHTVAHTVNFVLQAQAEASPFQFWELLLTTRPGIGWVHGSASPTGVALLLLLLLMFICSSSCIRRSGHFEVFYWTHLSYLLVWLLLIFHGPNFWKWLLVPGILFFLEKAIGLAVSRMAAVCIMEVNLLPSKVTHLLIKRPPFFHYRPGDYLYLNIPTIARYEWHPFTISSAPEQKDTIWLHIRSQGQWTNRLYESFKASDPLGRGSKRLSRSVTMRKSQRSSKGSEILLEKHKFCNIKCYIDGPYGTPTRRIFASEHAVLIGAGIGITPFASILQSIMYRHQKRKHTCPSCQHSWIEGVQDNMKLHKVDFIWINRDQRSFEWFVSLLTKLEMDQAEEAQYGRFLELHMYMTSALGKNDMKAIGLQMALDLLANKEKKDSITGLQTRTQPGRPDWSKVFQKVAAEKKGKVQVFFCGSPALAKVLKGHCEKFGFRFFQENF

NADPH oxidase 2 (Homo sapiens), sequence (P04839 whole entry, looked up): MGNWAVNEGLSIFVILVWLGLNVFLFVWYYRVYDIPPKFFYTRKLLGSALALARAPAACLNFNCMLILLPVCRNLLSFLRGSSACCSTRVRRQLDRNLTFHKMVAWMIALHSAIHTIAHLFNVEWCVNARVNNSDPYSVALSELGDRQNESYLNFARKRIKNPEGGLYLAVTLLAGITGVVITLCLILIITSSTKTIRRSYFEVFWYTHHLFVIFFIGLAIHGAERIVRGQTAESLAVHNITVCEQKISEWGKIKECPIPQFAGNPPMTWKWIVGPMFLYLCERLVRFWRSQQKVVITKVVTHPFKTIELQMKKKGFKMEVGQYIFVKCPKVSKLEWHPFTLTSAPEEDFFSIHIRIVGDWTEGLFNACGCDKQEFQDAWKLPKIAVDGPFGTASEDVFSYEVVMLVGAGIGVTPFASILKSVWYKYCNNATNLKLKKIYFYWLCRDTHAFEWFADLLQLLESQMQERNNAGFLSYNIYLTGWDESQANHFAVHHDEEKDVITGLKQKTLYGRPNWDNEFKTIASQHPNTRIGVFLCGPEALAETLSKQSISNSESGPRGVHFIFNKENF
Torsin-1A (Homo sapiens), sequence (O14656 whole entry, looked up): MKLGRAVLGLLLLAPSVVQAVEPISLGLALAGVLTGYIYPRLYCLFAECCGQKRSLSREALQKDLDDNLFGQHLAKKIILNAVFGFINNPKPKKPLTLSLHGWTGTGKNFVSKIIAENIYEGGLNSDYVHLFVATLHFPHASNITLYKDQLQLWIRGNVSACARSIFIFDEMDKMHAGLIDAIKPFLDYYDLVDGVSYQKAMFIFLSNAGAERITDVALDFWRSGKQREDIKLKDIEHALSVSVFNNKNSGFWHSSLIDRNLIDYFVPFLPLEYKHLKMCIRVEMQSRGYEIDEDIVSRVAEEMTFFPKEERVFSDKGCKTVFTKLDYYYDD
NADPH oxidase 4 (Homo sapiens), sequence (Q9NPH5 whole entry, looked up): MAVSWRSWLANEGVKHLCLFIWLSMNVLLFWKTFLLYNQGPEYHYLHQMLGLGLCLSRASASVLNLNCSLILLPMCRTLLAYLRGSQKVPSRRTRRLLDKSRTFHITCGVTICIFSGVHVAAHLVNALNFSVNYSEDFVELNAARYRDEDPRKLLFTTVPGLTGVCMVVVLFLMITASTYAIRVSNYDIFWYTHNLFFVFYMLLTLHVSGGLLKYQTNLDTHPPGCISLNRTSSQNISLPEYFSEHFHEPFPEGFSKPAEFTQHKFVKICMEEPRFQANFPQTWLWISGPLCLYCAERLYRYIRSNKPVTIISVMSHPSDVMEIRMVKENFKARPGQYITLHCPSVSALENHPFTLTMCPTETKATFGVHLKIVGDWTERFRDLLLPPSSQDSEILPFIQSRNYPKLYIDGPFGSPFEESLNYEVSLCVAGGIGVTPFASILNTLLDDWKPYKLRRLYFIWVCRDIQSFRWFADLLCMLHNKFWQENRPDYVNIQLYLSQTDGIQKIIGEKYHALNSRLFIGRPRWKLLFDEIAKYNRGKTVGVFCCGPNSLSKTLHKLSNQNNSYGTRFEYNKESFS
Streptavidin (Streptomyces avidinii), sequence (P22629 whole entry, looked up): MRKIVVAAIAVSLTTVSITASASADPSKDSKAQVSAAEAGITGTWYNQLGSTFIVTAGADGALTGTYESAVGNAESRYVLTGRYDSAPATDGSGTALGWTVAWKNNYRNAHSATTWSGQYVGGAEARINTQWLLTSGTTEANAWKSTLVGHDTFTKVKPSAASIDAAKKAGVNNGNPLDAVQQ

CC(C)CON=C1C[C@@H](O)[C@@H](O)[C@@H]2[C@@H]3C(=O)N(Cc4ccccc4)C(=O)[C@@H]3CC[C@@H]12
composite z-score [1]: 0.0819
z-score [2]: 0.674 (inactive)
z-score [3]: 0.579 (inactive)
z-score [4]: -0.203 (inactive)
z-score [5]: 0.462 (inactive)
composite z-score [6]: -0.354
composite z-score [7]: -0.071
composite z-score [8]: 0.407
composite z-score [9]: 0.16
composite z-score [10]: 0.305
z-score [11]: 0.102 (inactive)
composite z-score [12]: 0.148
z-score [13]: 0.252 (inactive)
z-score [14]: 0.227 (inactive)
z-score [15]: 0.65 (inactive)
z-score [16]: -0.0378 (inactive)
z-score [17]: 0.524
z-score [18]: 1.39 (inactive)
z-score [19]: 0.387 (inactive)
z-score [20]: -0.0393

O=C1C[C@]2(c3ccc([N+](=O)[O-])cc3)C(=O)N(CCN3CCOCC3)c3cc(CO)ccc3[C@H]2N1CC12CC3CC(CC(C3)C1)C2
composite z-score [1]: -0.433
z-score [2]: -1.04 (inactive)
z-score [3]: -0.954 (inactive)
z-score [4]: 0.324 (inactive)
z-score [5]: 0.247 (inactive)
composite z-score [6]: -0.0783
composite z-score [7]: -0.122
composite z-score [8]: -0.967
composite z-score [9]: -0.862
composite z-score [10]: -0.509
z-score [11]: 0.319 (inactive)
composite z-score [12]: 0.056
z-score [13]: 1.4 (inactive)
z-score [14]: -0.103 (inactive)
z-score [15]: 1.68 (inactive)
z-score [16]: 0.45 (inactive)
z-score [17]: 0.349
z-score [18]: 0.194 (inactive)
z-score [19]: -1.09 (inactive)
z-score [20]: -2.03

CN1C(=O)C2C=CC(C(O)c3ccc(Br)cc3)N(N(c3ccccc3)c3ccccc3)C2C1=O (stereo not given)
composite z-score [1]: -0.0158
z-score [2]: -0.776 (inactive)
z-score [3]: -1.19 (inactive)
z-score [4]: 1 (inactive)
z-score [5]: -0.342 (inactive)
composite z-score [6]: 1.04
composite z-score [7]: -0.0375
composite z-score [8]: 0.293
composite z-score [9]: -0.135
composite z-score [10]: -0.583
z-score [11]: -1.19 (inactive)
composite z-score [12]: 0.446
z-score [13]: 15.4 (active)
z-score [14]: 3.08 (inactive)
z-score [15]: 0.948 (inactive)
z-score [16]: 1.76 (inactive)
z-score [17]: -0.0423
z-score [18]: 1.2 (inactive)
z-score [19]: 0.184 (inactive)
z-score [20]: 0.24

O=C1[C@H]2[C@H]3[C@H](O)[C@H](O)CC(=NOC[C@@H](O)COCc4ccco4)[C@H]3CC[C@H]2C(=O)N1c1cccc(Oc2ccccc2)c1
composite z-score [1]: -0.31
z-score [2]: -0.6 (inactive)
z-score [3]: -0.0166 (inactive)
z-score [4]: -0.21 (inactive)
z-score [5]: 0.452 (inactive)
composite z-score [6]: -0.393
composite z-score [7]: -0.285
composite z-score [8]: 0.626
composite z-score [9]: 0.948
composite z-score [10]: -0.621
z-score [11]: 0.66 (inactive)
composite z-score [12]: -0.353
z-score [13]: 3.18 (inactive)
z-score [14]: 1.15 (inactive)
z-score [15]: 1.28 (inactive)
z-score [16]: 0.795 (inactive)
z-score [17]: 0.404
z-score [18]: -2.98 (inactive)
z-score [19]: 1.31 (inactive)
z-score [20]: -0.185

C[N+](C)(C)CCCCCCNC(=O)[C@@H]1C[C@@H]2C(=O)N3CCC[C@H]3C(=O)N2[C@@H]1c1cccc(OCCO)c1
composite z-score [1]: -0.0544
z-score [2]: -0.345 (inactive)
z-score [3]: -1.34 (inactive)
z-score [4]: -1.34 (inactive)
z-score [5]: 0.27 (inactive)
composite z-score [6]: -1.05
composite z-score [7]: -0.0754
composite z-score [8]: -0.383
composite z-score [9]: 0.624
composite z-score [10]: 2.25
z-score [11]: 0.733 (inactive)
composite z-score [12]: 0.388
z-score [13]: 5.3 (inactive)
z-score [14]: 0.679 (inactive)
z-score [15]: 1.45 (inactive)
z-score [16]: 0.277 (inactive)
z-score [17]: 0.0239
z-score [18]: 0.15 (inactive)
z-score [19]: 0.982 (inactive)
z-score [20]: 1.49

O=C(CS)NCCCCCNC(=O)[C@H]1C[C@H]2C(=O)N3CCC[C@H]3C(=O)N2[C@H]1c1cccc(OCCO)c1
composite z-score [1]: 0.76
z-score [2]: 0.0319 (inactive)
z-score [3]: 0.162 (inactive)
z-score [4]: -0.126 (inactive)
z-score [5]: 0.899 (inactive)
composite z-score [6]: 0.0654
composite z-score [7]: -0.016
composite z-score [8]: 0.581
composite z-score [9]: 0.751
composite z-score [10]: 1.99
z-score [11]: -0.0612 (inactive)
composite z-score [12]: 0.315
z-score [13]: 3.12 (inactive)
z-score [14]: 0.55 (inactive)
z-score [15]: -2.35 (inactive)
z-score [16]: 0.35 (inactive)
z-score [17]: 0.345
z-score [18]: 1.45 (inactive)
z-score [19]: 0.557 (inactive)
z-score [20]: 0.557

CCCC[C@@H](O)C1=C(C)C[C@H]2C(=O)N(Cc3ccccc3)C(=O)[C@H]2[C@H]1CO
composite z-score [1]: -0.0299
z-score [2]: -0.295 (inactive)
z-score [3]: -0.665 (inactive)
z-score [4]: 1.29 (inactive)
z-score [5]: 0.342 (inactive)
composite z-score [6]: -0.451
composite z-score [7]: -0.0986
composite z-score [8]: 0.149
composite z-score [9]: -0.21
composite z-score [10]: 0.572
z-score [11]: 0.969 (inactive)
composite z-score [12]: 0.0736
z-score [13]: 2.44 (inactive)
z-score [14]: -0.252 (inactive)
z-score [15]: -0.347 (inactive)
z-score [16]: 0.206 (inactive)
z-score [17]: 0.431
z-score [18]: -0.789 (inactive)
z-score [19]: 0.358 (inactive)
z-score [20]: -0.0632

O=C1[C@H]2[C@H]3[C@H](O)[C@H](O)CC(=NO[C@@H]4O[C@H](CO)[C@@H](O)[C@H](O)[C@H]4O)[C@H]3CC[C@H]2C(=O)N1C1CCCCC1
composite z-score [1]: -0.0314
z-score [2]: 0.582 (inactive)
z-score [3]: 0.423 (inactive)
z-score [4]: -0.0175 (inactive)
z-score [5]: 0.234 (inactive)
composite z-score [6]: -0.534
composite z-score [7]: -0.0313
composite z-score [8]: 1.03
composite z-score [9]: 0.843
composite z-score [10]: 0.61
z-score [11]: -0.094 (inactive)
composite z-score [12]: -0.0046
z-score [13]: 3.65 (inactive)
z-score [14]: -0.0811 (inactive)
z-score [15]: -0.284 (inactive)
z-score [16]: -0.136 (inactive)
z-score [17]: 0.561
z-score [18]: -0.717 (inactive)
z-score [19]: 1.15 (inactive)
z-score [20]: 0.329

CCCCC(=C=CC[C@H](O)c1ccccc1OCCO)C[C@H](O)COCc1ccccc1
composite z-score [1]: -0.0702
z-score [2]: -1.41 (inactive)
z-score [3]: 1.44 (inactive)
z-score [4]: 3.27 (inactive)
z-score [5]: 0.571 (inactive)
composite z-score [6]: 0.395
composite z-score [7]: -0.0523
composite z-score [8]: 1.08
composite z-score [9]: 0.259
composite z-score [10]: 0.0668
z-score [11]: -0.16 (inactive)
composite z-score [12]: -0.0544
z-score [13]: 12 (active)
z-score [14]: 1.72 (inactive)
z-score [15]: 0.725 (inactive)
z-score [16]: 0.921 (inactive)
z-score [17]: -0.424
z-score [18]: -1.02 (inactive)
z-score [19]: -1.37 (inactive)
z-score [20]: -2.05
